Compound: COc1cccc(CN(C)C(=O)CCl)c1
Experiment: log2 ratio of Biotin-Ahx-Ub-VS probe labelling (compound/DMSO); higher = less target engagement, active = hit call of the paper (q ≤ 0.05, log2 ratio ≤ -1)
Settings: compound concentration: 50uM; treatment time: 3 h
Procedure: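 Round 2 competitive ABPP in HEK293T lysate. Compounds were tested at 50 and 200 µM for 3 h, followed by Biotin-Ahx-Ub-VS enrichment and diaPASEF LC-MS/MS. Values are the average log2 ratio (compound/DMSO) from an unpaired t-test (n=3 treated, n=26 DMSO).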

UniProt Q9Y4E8, sequence (Q9Y4E8 whole entry): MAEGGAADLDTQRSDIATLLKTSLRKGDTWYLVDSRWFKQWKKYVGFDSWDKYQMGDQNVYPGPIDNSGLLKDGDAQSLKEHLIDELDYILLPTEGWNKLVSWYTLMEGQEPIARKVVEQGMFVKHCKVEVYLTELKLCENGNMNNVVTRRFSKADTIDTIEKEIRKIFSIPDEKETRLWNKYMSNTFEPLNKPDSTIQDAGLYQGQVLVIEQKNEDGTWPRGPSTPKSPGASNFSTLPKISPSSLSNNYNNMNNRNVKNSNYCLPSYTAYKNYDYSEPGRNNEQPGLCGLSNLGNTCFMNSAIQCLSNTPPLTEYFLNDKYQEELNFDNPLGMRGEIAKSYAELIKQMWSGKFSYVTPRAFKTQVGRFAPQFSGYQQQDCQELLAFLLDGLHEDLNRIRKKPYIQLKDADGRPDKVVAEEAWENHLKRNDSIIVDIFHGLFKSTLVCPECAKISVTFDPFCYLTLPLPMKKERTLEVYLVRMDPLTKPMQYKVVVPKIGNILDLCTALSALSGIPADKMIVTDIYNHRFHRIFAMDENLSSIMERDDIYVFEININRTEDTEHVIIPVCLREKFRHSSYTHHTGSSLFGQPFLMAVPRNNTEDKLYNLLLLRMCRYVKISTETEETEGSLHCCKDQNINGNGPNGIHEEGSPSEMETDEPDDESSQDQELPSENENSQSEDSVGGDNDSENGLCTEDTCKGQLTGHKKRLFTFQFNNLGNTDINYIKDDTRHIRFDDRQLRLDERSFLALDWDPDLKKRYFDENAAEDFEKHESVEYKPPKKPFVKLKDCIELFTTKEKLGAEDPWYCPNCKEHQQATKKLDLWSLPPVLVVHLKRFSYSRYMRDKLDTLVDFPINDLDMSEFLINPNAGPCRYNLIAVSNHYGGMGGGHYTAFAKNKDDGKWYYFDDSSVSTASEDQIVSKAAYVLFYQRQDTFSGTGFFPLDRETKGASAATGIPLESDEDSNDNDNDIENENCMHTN
UniProt Q9NUU6, sequence (Q9NUU6 whole entry): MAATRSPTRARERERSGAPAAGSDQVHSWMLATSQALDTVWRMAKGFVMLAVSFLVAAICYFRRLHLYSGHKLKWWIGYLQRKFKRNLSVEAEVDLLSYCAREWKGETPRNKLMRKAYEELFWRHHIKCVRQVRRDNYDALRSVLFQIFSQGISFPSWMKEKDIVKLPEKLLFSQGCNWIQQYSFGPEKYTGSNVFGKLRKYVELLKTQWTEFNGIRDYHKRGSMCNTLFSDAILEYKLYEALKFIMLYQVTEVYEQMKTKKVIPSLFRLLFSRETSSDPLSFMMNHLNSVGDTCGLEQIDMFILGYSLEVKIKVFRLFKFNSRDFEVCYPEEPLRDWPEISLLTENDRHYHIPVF
UniProt Q9P2H5, sequence (Q9P2H5 whole entry): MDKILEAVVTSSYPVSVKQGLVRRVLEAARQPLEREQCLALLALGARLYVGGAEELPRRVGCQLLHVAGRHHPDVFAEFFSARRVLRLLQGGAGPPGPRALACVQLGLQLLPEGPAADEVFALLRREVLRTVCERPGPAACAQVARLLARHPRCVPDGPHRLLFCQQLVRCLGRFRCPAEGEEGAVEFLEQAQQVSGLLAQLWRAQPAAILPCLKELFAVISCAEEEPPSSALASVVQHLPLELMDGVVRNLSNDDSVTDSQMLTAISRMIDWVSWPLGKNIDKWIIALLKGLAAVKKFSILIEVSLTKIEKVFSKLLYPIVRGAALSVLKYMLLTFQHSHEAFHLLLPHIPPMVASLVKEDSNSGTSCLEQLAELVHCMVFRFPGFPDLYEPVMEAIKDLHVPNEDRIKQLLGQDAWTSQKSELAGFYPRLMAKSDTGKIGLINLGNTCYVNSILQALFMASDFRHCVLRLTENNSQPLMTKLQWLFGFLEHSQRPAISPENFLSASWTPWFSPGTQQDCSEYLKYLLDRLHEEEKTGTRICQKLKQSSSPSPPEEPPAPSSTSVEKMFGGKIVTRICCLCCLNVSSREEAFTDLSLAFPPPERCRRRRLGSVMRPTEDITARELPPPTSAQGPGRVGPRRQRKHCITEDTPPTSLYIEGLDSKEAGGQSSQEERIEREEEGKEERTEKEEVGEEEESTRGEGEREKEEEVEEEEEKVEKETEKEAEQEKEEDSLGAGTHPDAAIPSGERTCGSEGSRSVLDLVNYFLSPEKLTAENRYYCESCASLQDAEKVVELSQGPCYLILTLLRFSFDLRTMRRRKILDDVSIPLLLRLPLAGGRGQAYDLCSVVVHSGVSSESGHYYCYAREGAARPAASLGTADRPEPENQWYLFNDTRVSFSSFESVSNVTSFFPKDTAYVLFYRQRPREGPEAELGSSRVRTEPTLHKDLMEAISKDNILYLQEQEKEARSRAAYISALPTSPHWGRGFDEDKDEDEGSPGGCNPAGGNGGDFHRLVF
UniProt Q9H9J4, sequence (Q9H9J4 whole entry): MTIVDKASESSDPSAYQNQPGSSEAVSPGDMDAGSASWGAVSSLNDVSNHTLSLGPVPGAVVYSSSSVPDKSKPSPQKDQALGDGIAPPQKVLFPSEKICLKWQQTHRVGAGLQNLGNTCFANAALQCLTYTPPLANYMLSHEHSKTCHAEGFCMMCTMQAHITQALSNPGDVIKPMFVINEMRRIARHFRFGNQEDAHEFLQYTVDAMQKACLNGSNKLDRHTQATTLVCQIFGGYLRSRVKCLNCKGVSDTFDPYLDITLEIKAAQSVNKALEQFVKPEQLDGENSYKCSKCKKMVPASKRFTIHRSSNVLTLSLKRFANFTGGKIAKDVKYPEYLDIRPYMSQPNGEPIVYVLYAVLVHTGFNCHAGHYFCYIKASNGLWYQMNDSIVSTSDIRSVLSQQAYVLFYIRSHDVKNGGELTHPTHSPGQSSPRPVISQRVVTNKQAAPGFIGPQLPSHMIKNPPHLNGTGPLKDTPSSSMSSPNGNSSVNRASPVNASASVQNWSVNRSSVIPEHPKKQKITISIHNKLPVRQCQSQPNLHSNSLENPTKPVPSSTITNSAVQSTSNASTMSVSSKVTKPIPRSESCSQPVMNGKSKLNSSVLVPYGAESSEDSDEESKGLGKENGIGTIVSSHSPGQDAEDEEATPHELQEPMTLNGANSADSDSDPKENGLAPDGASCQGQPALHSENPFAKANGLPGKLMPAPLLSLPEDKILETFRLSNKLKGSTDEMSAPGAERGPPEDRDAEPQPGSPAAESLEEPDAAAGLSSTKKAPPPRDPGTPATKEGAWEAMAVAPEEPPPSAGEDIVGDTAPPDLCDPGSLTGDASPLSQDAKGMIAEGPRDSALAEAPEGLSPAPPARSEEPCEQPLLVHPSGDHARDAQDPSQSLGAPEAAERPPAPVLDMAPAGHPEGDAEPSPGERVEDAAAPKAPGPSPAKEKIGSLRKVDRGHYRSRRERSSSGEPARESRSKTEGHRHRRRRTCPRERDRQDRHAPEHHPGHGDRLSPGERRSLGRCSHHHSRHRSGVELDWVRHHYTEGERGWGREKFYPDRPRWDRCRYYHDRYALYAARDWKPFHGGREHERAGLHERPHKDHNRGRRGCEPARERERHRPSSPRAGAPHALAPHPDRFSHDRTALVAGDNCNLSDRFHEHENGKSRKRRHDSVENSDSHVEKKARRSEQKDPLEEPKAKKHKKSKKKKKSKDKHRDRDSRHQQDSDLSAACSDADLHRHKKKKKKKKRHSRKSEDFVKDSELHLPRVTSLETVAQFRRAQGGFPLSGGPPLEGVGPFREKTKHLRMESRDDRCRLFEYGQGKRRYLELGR
UniProt Q8N6M0, sequence (Q8N6M0 whole entry): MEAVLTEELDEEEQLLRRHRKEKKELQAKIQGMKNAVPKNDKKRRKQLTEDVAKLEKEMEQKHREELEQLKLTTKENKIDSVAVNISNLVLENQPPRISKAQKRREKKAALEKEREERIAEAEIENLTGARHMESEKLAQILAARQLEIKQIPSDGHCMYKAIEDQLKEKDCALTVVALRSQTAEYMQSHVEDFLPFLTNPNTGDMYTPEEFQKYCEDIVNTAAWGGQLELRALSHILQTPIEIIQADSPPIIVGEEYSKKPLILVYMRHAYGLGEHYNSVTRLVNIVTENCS
UniProt O15372, sequence (O15372 whole entry): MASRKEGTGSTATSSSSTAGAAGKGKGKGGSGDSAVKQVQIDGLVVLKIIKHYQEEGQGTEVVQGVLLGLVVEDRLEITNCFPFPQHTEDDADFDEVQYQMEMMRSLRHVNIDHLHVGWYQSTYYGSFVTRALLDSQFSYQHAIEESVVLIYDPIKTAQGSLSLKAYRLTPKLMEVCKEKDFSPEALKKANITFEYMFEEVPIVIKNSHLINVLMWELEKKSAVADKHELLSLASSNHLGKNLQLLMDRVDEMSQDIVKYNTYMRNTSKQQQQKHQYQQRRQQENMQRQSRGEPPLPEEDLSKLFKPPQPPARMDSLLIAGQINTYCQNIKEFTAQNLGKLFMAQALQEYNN
UniProt Q5T2D3, sequence (Q5T2D3 whole entry): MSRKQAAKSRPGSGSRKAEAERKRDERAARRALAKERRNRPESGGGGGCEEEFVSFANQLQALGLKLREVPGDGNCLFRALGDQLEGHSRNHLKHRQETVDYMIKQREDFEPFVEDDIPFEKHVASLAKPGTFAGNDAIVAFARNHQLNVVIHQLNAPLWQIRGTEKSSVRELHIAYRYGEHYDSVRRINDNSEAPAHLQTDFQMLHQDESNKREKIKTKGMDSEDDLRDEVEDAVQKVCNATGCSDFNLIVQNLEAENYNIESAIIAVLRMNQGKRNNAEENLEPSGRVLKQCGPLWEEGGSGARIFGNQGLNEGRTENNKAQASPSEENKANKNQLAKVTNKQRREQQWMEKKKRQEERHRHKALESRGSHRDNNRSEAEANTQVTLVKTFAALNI
UniProt P09936, sequence (P09936 whole entry, looked up): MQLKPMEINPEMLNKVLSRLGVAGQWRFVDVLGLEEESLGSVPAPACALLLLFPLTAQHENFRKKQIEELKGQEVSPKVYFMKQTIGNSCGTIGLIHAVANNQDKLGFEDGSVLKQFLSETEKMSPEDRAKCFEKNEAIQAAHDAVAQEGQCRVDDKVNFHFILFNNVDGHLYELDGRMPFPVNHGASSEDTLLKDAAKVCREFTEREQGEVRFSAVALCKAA

log2 ratio of Biotin-Ahx-Ub-VS probe labelling, inactive:
UCHL1 (UniProt P09936) -0.0521, USP48 (UniProt Q86UV5) -0.144, OTUD7B (UniProt Q6GQQ9) -0.372, UniProt Q9P2H5 -0.267, PRPF8 (UniProt Q6P2Q9) 0.0579, USP12 (UniProt O75317) -0.38, USP5 (UniProt P45974) 0.274, EIF3H (UniProt O15372) -0.183, USP42 (UniProt Q9H9J4) 0.0563, USP19 (UniProt O94966) -0.209, USP15 (UniProt Q9Y4E8) -0.185, UniProt O00487 -0.186, OTUD6B (UniProt Q8N6M0) -0.149, EIF3F (UniProt O00303) -0.14, USP10 (UniProt Q14694) -0.177, OTUB1 (UniProt Q96FW1) -0.0418, FAM105A (UniProt Q9NUU6) -0.133, USP9X (UniProt Q93008) -0.0295, UniProt Q5T2D3 -0.199, ATXN3 (UniProt P54252) -0.217

Same assay, conditions: compound concentration: 200uM; treatment time: 3 h

log2 ratio of Biotin-Ahx-Ub-VS probe labelling, inactive:
UCHL1 (UniProt P09936) 0.0224, USP48 (UniProt Q86UV5) -0.273, OTUD7B (UniProt Q6GQQ9) -0.803, UniProt Q9P2H5 -0.143, PRPF8 (UniProt Q6P2Q9) 0.0324, USP12 (UniProt O75317) 0.0984, USP5 (UniProt P45974) 0.357, EIF3H (UniProt O15372) 0.043, USP42 (UniProt Q9H9J4) 0.184, USP19 (UniProt O94966) -0.661, USP15 (UniProt Q9Y4E8) -0.33, UniProt O00487 -0.459, OTUD6B (UniProt Q8N6M0) -0.283, EIF3F (UniProt O00303) -0.0452, USP10 (UniProt Q14694) 0.037, OTUB1 (UniProt Q96FW1) 0.0222, FAM105A (UniProt Q9NUU6) 0.096, USP9X (UniProt Q93008) -0.23, UniProt Q5T2D3 0.0147, ATXN3 (UniProt P54252) -0.786

— the supplement of paper PMC11732987, “Enantioselective OTUD7B fragment discovery through chemoproteomics screening and high-throughput optimisation” (Communications Chemistry, 2025)
